Test results as given in paper PMC4336329 (PLoS ONE, 2015).
About 14,000 (4.5%) of roughly 310,000 compounds showed an effect of 50% or more. Effects have a minus sign here. Many of the other results were omitted from the sample, so strong results are more common in it than they were.

Molecular target: human ether-à-go-go-related gene (hERG) potassium channel (human, UniProt Q12809)
Assay: primary screen, population patch clamp on CHO cells stably expressing hERG; higher = less effect of the substance
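Further: peak tail current of the secondary pulse compared with the same well before compound.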

human ether-à-go-go-related gene (hERG) potassium channel, sequence (Q12809 whole entry, looked up): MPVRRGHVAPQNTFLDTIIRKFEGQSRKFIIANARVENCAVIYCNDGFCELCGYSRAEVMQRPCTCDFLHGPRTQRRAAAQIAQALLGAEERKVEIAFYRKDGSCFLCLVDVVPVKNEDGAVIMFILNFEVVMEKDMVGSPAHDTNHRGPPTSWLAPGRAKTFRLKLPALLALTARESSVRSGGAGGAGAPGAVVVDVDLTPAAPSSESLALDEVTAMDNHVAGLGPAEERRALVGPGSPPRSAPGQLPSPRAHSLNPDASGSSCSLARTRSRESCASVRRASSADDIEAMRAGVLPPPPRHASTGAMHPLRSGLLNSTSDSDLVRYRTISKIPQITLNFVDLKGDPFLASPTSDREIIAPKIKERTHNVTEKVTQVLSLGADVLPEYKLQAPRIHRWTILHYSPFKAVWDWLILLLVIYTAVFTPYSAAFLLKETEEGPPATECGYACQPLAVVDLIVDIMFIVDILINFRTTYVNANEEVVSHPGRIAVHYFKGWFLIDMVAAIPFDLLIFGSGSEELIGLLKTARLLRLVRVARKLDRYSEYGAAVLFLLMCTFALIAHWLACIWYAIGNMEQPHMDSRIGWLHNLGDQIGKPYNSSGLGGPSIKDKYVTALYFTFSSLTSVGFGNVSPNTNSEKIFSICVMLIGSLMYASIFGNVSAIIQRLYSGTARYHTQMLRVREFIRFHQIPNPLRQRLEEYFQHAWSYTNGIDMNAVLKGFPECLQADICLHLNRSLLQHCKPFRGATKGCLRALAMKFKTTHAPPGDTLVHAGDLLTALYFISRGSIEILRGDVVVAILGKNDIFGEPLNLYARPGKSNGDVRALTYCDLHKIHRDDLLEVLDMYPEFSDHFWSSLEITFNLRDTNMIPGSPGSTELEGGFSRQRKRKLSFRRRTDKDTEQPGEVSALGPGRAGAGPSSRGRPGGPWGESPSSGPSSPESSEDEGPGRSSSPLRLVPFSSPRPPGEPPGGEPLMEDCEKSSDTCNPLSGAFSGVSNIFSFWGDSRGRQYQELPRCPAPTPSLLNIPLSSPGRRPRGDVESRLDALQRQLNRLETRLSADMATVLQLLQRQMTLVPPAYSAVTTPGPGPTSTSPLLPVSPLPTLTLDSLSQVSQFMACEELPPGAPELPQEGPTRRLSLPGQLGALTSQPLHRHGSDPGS

Row | Structure (SMILES) | hERG current change (%, negative = inhibition) at 10uM [%]
1 | O=C(c1cccnc1)N1N=C(c2cccs2)CC1c1ccc(F)cc1 (stereo not drawn) | -34.7
2 | O=C(c1cccs1)N1CCN(c2ncccn2)CC1 | 0.299
3 | O=C(CN1CCCC1)Nc1ccc([N+](=O)[O-])cc1 | -22.6
4 | Cc1ccc(C)c2c1cc(C)c1nnc(SCC(=O)c3cccs3)n12 | -61.5
5 | O=C(C[n+]1ccn(CCCNP2(=O)C=C(c3ccccc3)OC(c3ccccc3)=C2)c1)c1ccccc1.[Br-] | -22.8
6 | CC(C)(C)n1nnnc1C(c1ccc(C(F)(F)F)cc1)N(Cc1ccc(F)cc1)Cc1ccco1 (stereo not drawn) | 8.86
7 | Cn1ccs/c1=N\C(=O)Nc1cccc(Cl)c1 | 0.433
8 | Cc1ccc(NC(=O)C2CCN(S(=O)(=O)c3c(C)noc3/C=C/N(C)C)CC2)cc1 | -5.19
9 | COc1ccccc1CNC(=O)C1COc2ccccc2O1 (stereo not drawn) | -15.1
10 | COc1cc(OC)cc(C(=O)Nc2c(C)nn(-c3ccccc3)c2C)c1 | -3.27
11 | N#Cc1sc2nc3c(c(-c4ccco4)c2c1N)CCCC3 | -3.21
12 | O=[N+]([O-])c1cc(S(=O)(=O)NCCN2CCOCC2)ccc1Sc1nnnn1-c1ccccc1 | -24.6
13 | Cl.OCCNCc1cc(Br)ccc1OCc1ccccc1 | -55.7
14 | OC(CNCC1CCCCC1)COc1ccccc1 (stereo not drawn) | -0.428
15 | COc1ccccc1C(=O)N/C(=C\c1ccccc1)C(=O)NCc1ccco1 | -38.1
16 | CSc1ccccc1OCc1cc(C(=O)N(C)C(C)c2ccccn2)no1 (stereo not drawn) | -10.6
17 | Cc1ccc(CNC(=O)CSc2ccsc2[N+](=O)[O-])cc1 | -4.87
18 | CCCNC(=O)c1ccc(N2CCC3(CC2)CC(c2ccccc2)=NO3)c(NC(=O)c2cccc(C)c2)c1 | -18.6
19 | O=C(COc1ccccc1)N1CCN=C1c1ccccc1 | -77.5

Row | Structure (SMILES) | hERG current change (%, negative = inhibition) at 10uM [%]
20 | COC(=O)c1cc(C(=O)N2CCN(C(=O)c3ccco3)CC2)cc([N+](=O)[O-])c1 | -66.7
21 | COc1ccc2oc(C(=O)N(C)Cc3ccc4c(c3)OCCO4)c(C)c2c1 | -10.5
22 | COc1ccc(C(=O)N2CCC(n3nnc4cc(F)ccc43)CC2)cc1OC | -61.6
23 | NC(=O)CC(NC(=O)Cc1ccc(Br)cc1)c1ccc(NC2CCN(Cc3ccccc3)CC2)c([N+](=O)[O-])c1 (stereo not drawn) | -45.8
24 | O=C(O)C1=CC[C@@H](c2ccc(Cl)cc2)N(S(=O)(=O)c2ccc(Cl)cc2)[C@H]1c1ccc(F)cc1 | 4.97
25 | O=C(CN1CCN(C(=O)C2CCCO2)CC1)Nc1cc(C(F)(F)F)ccc1Cl (stereo not drawn) | -45.8
26 | Cc1cccc2cc(CN(CCN3CCOCC3)C(=O)Nc3ccccc3F)c(=O)[nH]c12 | -20.6
27 | CCOC(=O)c1c(NC(=O)CCCN2CCOCC2)sc2c1CC(C)(C)OC2 | -9.14
28 | Cc1cc(=O)n2nc(N3CCC(C(=O)NCc4ccco4)CC3)sc2n1 | 17.9
29 | CCCC(=O)N1CCN(c2nc3ccc(Cl)cc3s2)CC1 | -70.2
30 | O=C(NCCCn1ccnc1)c1ccc(C(F)(F)F)cc1 | -10.8
31 | O=C(O)C(=O)O.c1ccc(COc2ccc(OCCCCN3CCCC3)cc2)cc1 | -64
32 | CC(=O)O[C@@H]1C[C@H]2C(C)(C)C(=O)C=C[C@]2(C)[C@H]2CC[C@@]3(C)[C@H](c4ccoc4)OC(=O)[C@H]4O[C@]43[C@@]21C | -43.1
33 | COc1ccc(NC(=O)c2cc3c(=O)n4ccccc4nc3n2C)cc1OC | 13.7
34 | Cn1nc(C(F)(F)F)c(-c2ccc(Br)cc2)c1NC(=O)c1ccco1 | -63.5
35 | O=C(NC1CC(=O)N(c2ccc(Cl)cc2)C1)N1CCN(C(=O)c2ccco2)CC1 (stereo not drawn) | -91.6
36 | COc1cccc(CC2(CO)CCCN(Cc3ccccc3-c3ccco3)C2)c1 (stereo not drawn) | -75.8
37 | CN1CCN(C(c2cc3cc4c(cc3[nH]c2=O)OCCO4)c2nnnn2C2CCCC2)CC1 (stereo not drawn) | -9.91
38 | CCn1c(COc2ccc(=O)n(-c3ccccc3)n2)nnc1SCc1ccccc1C | -65.4

Row | Structure (SMILES) | hERG current change (%, negative = inhibition) at 10uM [%]
39 | Cc1cc(OC(=O)c2ccccc2Cl)ccc1N1C(=O)CCC1=O | -1.98
40 | COc1cc2[nH]c(C(=O)N3CCN(c4ccc(F)cc4)CC3)cc2c(OC)c1OC | 17.9
41 | O=C(NCC1CCN(Cc2ccccc2F)CC1)Nc1ccccc1F | -22.5
42 | CC(C)C(=O)Nc1cccc(NC(=S)NC(=O)c2ccccc2Cl)c1 | -9.02
43 | Cc1c(N(C)C)nc2ccccc2c1N.O=C(O)C(=O)O | -46.5
44 | CC(=O)N1c2ccccc2CCc2ccc([N+](=O)[O-])cc21 | 2.5
45 | FC(F)(F)c1ccccc1NC(=S)N1CCN(c2ccccn2)CC1 | 5.12
46 | CCN1C(=NCCc2cccs2)N[C@@H](c2cccs2)C(C(=O)OC)=C1C | -64.2
47 | COCOc1ccc(-c2oc3c(C/C=C(\C)CCC=C(C)C)ccc(O)c3c(=O)c2OCOC)c(OCOC)c1 | -9.2
48 | Cc1ccc(C(=O)N/C(=C/c2ccc(-c3cccc([N+](=O)[O-])c3)o2)C(=O)NC(C)C)cc1 | -30.8
49 | Cc1ccc(NC(=O)CSc2nc(=O)cc(N)n2-c2ccccc2)cc1 | 20.3
50 | O=C(COc1ccccc1)NCC(c1ccco1)N1CCN(c2ccc(F)cc2)CC1 (stereo not drawn) | -41
51 | CC1(C)Cc2c(sc3nc(-c4cccs4)n(N)c(=O)c23)CO1 | -22.5
52 | O=C(CSc1nnc(SCc2ccc(Cl)cc2)s1)c1ccc2c(c1)OCO2 | 9.81
53 | COc1ccc2cc(C(=O)C3CCCN(C(=O)CCc4ccccn4)C3)ccc2c1 (stereo not drawn) | -45.2
54 | Cc1ccc(NC(=O)COc2coc(CN3CCN(Cc4ccccc4)CC3)cc2=O)cc1 | -73.3
55 | COc1ccccc1COn1c(=O)c(-c2ccco2)[n+]([O-])c2ccccc21 | 5.96
56 | Cc1c(C(=O)NN2CCOCC2)oc2ccccc12 | 16.5
57 | CCN(CC)c1ccc(NC(=O)c2cnc3ccccn3c2=O)c(C)c1 | 4.51
